Hit rate of the full screen: of about 69,000 compounds, about 8,600 (12%) showed an effect of 50% or more. The list comes from a sample in which strong results are over-represented; it also holds similar structures and randomly drawn compounds.
tested on: Plasmodium berghei; experiment: Screen against P. berghei liver stage (PbLuc), transformed with Luciferase, at 10uM; assay type: functional, HepG2; details: tested at 10 uM

| SMILES | INHIBITION [%] |
| --- | --- |
| CCOc1cc(C(=O)n2cccn2)cc(OCC)c1OCC | -30.6 |
| O=C(C1=CCCC1)N1CCO[C@H]2[C@@H](Oc3ccccn3)CC[C@@H]21 | 30.1 |
| Cc1nn(CCNc2ncnc3c2NC(=O)CN3)c(C)c1Cl | 42.4 |
| Cc1ccc2c(n1)N(C)CCN(C(=O)C1CC1)C2 | 7.84 |
| O=C(CCN1CCc2ccccc21)N1C[C@@H](O)[C@H](N2CCOCC2)C1 | -8.12 |
| CCNC(=O)N1CCC(NC(=O)NCCc2ccc(C)cc2C)C1 (stereo unspecified) | 51.7 |
| Cc1occc1C(=O)N1CCC2(CC1)NC(=O)CC2c1cnn(C)c1 (stereo unspecified) | 42.1 |
| Cc1nn(S(=O)(=O)c2ccc(Cl)cc2)c(C)c1C | 9.52 |
| Cc1ccn2ncc(C(=O)N3CCCC(n4ccnc4C)C3)c2n1 (stereo unspecified) | -31.5 |
| COc1ccc(CN2CCn3c(CO)nnc3C2)cc1CN1CCCC1 | 44.8 |
| CN1CCN(C(=O)c2ccc(=O)n(C)c2)c2ccccc21 | 50.4 |
| O=c1c(-c2ccnc(N3CCC[C@H]3CO)n2)cnc2sccn12 | -4.82 |
| CC(=O)N1N=C(c2ccccc2)OC1C(=O)NCCc1ccc(Cl)cc1 (stereo unspecified) | -53.7 |
| Cc1cc(CN[C@@H](Cc2ccccc2)C(N)=O)c(C)s1 | 53.3 |
| O=C(NCCc1nnc2n1CCC2)NCC1(c2ccccc2F)CC1 | 33.8 |
| Cc1ccc(C(=O)N2CCC(O)(CN3CCc4ccccc4C3)C2)s1 (stereo unspecified) | 51.5 |
| COc1cccc(CCC2CCCN(C(=O)c3ccc(=O)n(C)n3)C2)c1 (stereo unspecified) | 40.5 |
| O=C(CCn1ccnc1)N1C[C@@H](O)[C@H](Oc2cccc(F)c2)C1 | -31 |
| COc1cc(C(=O)N(C)Cc2nccn2CC(F)(F)F)ccc1C | 10.7 |
| CN(C)c1ccc(C(=O)Nc2cn[nH]c2)cc1 | 4.885 |
| Cc1c(C2CCCN(C(=O)OC(C)(C)C)C2)n2c(nc1=O)CCC2 (stereo unspecified) | 13.5 |
| CN(C)C(=O)NCc1cc2n(n1)CCCN(CC1[C@H]3CNC[C@@H]13)C2 (stereo partly specified) | -14.6 |

| SMILES | INHIBITION [%] |
| --- | --- |
| CN1CC(=O)N(c2cccnc2)CC12CCN(C(=O)C1CCCCC1)C2 (stereo unspecified) | 31.2 |
| CNC(=O)[C@@]12CCO[C@@H]1CCN(S(=O)(=O)c1cccnc1)C2 | 23.9 |
| Cc1nc(CCNC(=O)CC2CCN(C(C)C)CC2)sc1Cl | 60.9 |
| COc1ccc(OCCc2sc(C3(O)CCCNCC3)nc2C)cc1 (stereo unspecified) | 52.3 |
| Cc1cc(C)nc(Nc2cccc(C3CCCN(C)C3)n2)n1 (stereo unspecified) | 28.4 |
| CN(C)CCOCC1CN(Cc2ccccn2)Cc2nnn(C)c21 (stereo unspecified) | -2.35 |
| COc1cccc(OC)c1CN1CC(O)CN(S(C)(=O)=O)CC1=O (stereo unspecified) | 46.4 |
| COCC1c2c(cnn2C)CCN1C(=O)c1cc(C)on1 (stereo unspecified) | 38.5 |
| CS(=O)(=O)N1C[C@H]2CCCN(Cc3cccs3)[C@H]2C1 | 24.6 |
| CC(=O)Nc1cccc(OCCNC(=O)N(C)Cc2ccncc2)c1 | 57.7 |
| COc1ccc(OC)c(CN(Cc2ccco2)Cc2[nH]cnc2C)c1 | 26.1 |
| Cn1ccc(CN2CCCC23CCN(Cc2cccc(F)c2)CC3)n1 | 56.6 |
| O=C([C@H]1C[C@H]2OCC[C@H]2N(Cc2ccoc2)C1)N1CCCCO1 | 88.2 |
| CCc1ncc(C(=O)N2CCC(Nc3ccc(C)nn3)CC2)s1 | -58.7 |
| Cc1noc(C)c1CNCC1Cn2nncc2CO1 (stereo unspecified) | 40.3 |
| Cc1cccc(-c2nc3cc(S(=O)(=O)N4CCCC4)ccc3n2C)n1 | -7.53 |
| CCNC(=O)[C@@H]1CCCN1C(=O)c1cccc(CCC(C)(C)O)c1 | -26.8 |
| Cc1cnn(CCNCc2ccccc2C#N)c1 | 51 |
| CCc1cc(NCCCNS(C)(=O)=O)nc(-c2ccccn2)n1 | 12.4 |
| CC(C)C[C@H](NC(=O)Cc1csc(-c2cccc(Cl)c2)n1)C(=O)O | 40.8 |
| CCC[C@@H]1CN(C(=O)c2ccccc2-c2ccccc2)C[C@H]1N(C)C | 31.7 |
| CCc1cc(N2CCC(NC(=O)CCC3CCCO3)CC2)ncn1 (stereo unspecified) | 37.6 |

| SMILES | INHIBITION [%] |
| --- | --- |
| Cc1nc(COC[C@H]2CCC[C@]23CN(C2CCOC2)CCO3)cs1 (stereo partly specified) | 49.7 |
| CCC(C)Oc1ccc(CNCCNC(C)=O)cc1Cl (stereo unspecified) | 60.2 |
| COc1cccc(S(=O)(=O)N2CCCc3c(OC)nn(C)c3C2)c1 | 18.5 |
| Cc1nnc(N2C[C@@H](Oc3ccccn3)[C@H]3OCCC[C@H]32)s1 | -23.8 |
| Cc1ccccc1CN1CC[C@H](c2nnc(-c3cncn3C)o2)C1 | 5.96 |
| COc1ccc(C(=O)Nc2n[nH]c(C3CCCO3)n2)cc1 (stereo unspecified) | 32.3 |
| Cc1cc(C)cc(C(=O)Nc2cccc(CN3CCCC3C(N)=O)c2)c1 (stereo unspecified) | 56 |
| COc1ncc(-c2ccc(C(N)=O)cc2)c(OC)n1 | 9.41 |
| Cc1nc(C)n(CC2CN(Cc3nc4ccccc4s3)CCO2)n1 (stereo unspecified) | 92.3 |
| CSCC[C@H](NC(C)=O)c1nc(CC(C)C)n[nH]1 | -24.7 |
| Cc1nc(C)n(CC2CN(Cc3cccs3)Cc3nccn3C2)n1 (stereo unspecified) | 47.4 |
| CC(C)Nc1nc(N2CCCC2)nc2c1CN(C(C)C)CC2 | 61.8 |
| COCCn1cnc2ccc(NC(=O)C(C)C)cc2c1=O | 39.2 |
| Cc1c(C(=O)O)oc2ccc(I)cc12 | 26.3 |
| Cc1nc(C)n(CC2CCCN2CC(=O)NCCC2=CCCCC2)n1 (stereo unspecified) | 77.7 |
| Cc1cccc(N(C)S(=O)(=O)c2cc(C(=O)O)cs2)c1 | 22.3 |
| CC(=O)NCC(=O)N1CCOC2(CCCN(c3ccc(C)nn3)C2)C1 (stereo unspecified) | 8.74 |
| Cc1nc(C)c(C(C)NCc2cnc(N3CCOCC3)nc2)s1 (stereo unspecified) | 43.5 |
| Cc1cccc(CN2CC3(CCN(C(=O)N(C)C)CC3)OCC2=O)n1 | 30.3 |
| COCC(=O)N1CCC(c2cc(C(F)(F)F)c3c(C)noc3n2)CC1 | 9.93 |
| Cc1nn(CCN2CCSCC2)cc1CNCC1CC1 | -22 |
| COc1cc(C(=O)Nc2nc(C)no2)ccc1OC1CCCC1 | 29.7 |

| SMILES | INHIBITION [%] |
| --- | --- |
| Cc1ccc(S(=O)(=O)N2C[C@H]3C[C@H](NC(=O)c4cnn(C)c4)[C@H]3C2)cc1 | 78.5 |
| O=C(c1ccccn1)N1CCC(c2nc(O)cc(-c3ccncc3)n2)C1 (stereo unspecified) | 19.6 |
| CCCN1CCCn2c(nc(CNC(=O)c3nccn3C)cc2=O)C1 | 66.8 |
| O=C(NCCNc1ccc(C(F)(F)F)cn1)c1cc(Cl)ccc1F | 37.3 |
| Cc1ccc(N2CC[C@H](O)[C@@H]2Cc2cnn(C)c2)nn1 | -15.9 |
| COCC(C)N(C)C(=O)CCc1c(C)nc2c(C#N)cnn2c1C (stereo unspecified) | 63.8 |
| CN1CCN(c2ncc(CNCCCc3cccc(F)c3)cn2)CC1 | 46.8 |
| CCSc1ccc(C(=O)N2CCCCC2C(=O)NC(C)(C)C)cn1 (stereo unspecified) | 29.7 |
| COCCNC(=O)c1cnc(N(C)C)nc1C | 14.2 |
| O=C(CC1CCCC1)NCCS(=O)(=O)N1CCN(c2ccccc2)CC1 | -16.4 |
| Fc1cnccc1CN1CCCC2(CCN(c3ncccn3)CC2)C1 | 30.3 |
| CCSc1ncc(CN2CCN(c3nc(C)ncc3C)CC2)cn1 | 56.6 |
| O=C(c1cccn1Cc1cccs1)N1CCSCC1 | 9.64 |
| CCN(CC)C(=O)C1CCCN(c2ncnc3oc(C)nc23)C1 (stereo unspecified) | 3.46 |
| COCCCNC(=O)c1cc(-c2cnc(N3CCOCC3)nc2)cn1C | 38.1 |
| COCCN1CCOCC12CCN(c1cnccn1)CC2 | 42.1 |
| OC1CCCN(Cc2c(-c3ccco3)[nH]c3ncccc23)C1 (stereo unspecified) | 35.3 |
| CCOc1ccc(C(=O)Nc2c(C)nc3scc(C)n3c2=O)cc1 | 5.58 |
| CCn1nnc2c1C(COC)CN(Cc1ccsc1)C2 (stereo unspecified) | 21 |
| COC(=O)CCN(C)C(=O)c1csc(Cc2ccccc2F)n1 | 91.3 |
| COc1ccc(CNC(C)Cn2cccn2)c(OC)c1OC (stereo unspecified) | 25.1 |
| CCOCCNc1nc(-c2ccncc2)nc2c1CCNCC2 | -86.4 |

| SMILES | INHIBITION [%] |
| --- | --- |
| CSC1(CNC(=O)NC(C)c2ccc(F)c(F)c2)CCOCC1 (stereo unspecified) | 65.3 |
| CCN(CC)CCNC(=O)c1cc(C(C)C)nc(N2CCCC2)n1 | 15.8 |
| CC(C)Nc1nc(N2CCCC2)nc2c1CN(C)CC2 | 22.4 |
| Cc1noc(CCCC(=O)NCC2CCS(=O)(=O)C2)n1 (stereo unspecified) | -7.35 |
| Cc1ccc(-c2cn(C3CCN(C(=O)[C@H]4CCCO4)CC3)nn2)cc1 | 23.3 |
| CCCN1C[C@@H]2CC[C@H]1CN(Cc1ccc(Cn3cccn3)cc1)C2 | -27.5 |
| c1cnc(NC2COC3(CCN(Cc4nccs4)CC3)C2)cn1 (stereo unspecified) | 42.7 |
| CCc1noc(C(C)N(C)CC(=O)Nc2ccccc2Cl)n1 (stereo unspecified) | 21.7 |
| COCCCNC(=O)CN(C)Cc1ccc(F)cc1Cl | -102 |
| CC(C)n1nccc1NC(=O)CN1CCc2sccc2C1 | 49.3 |
| CC(=O)N1CCC2(CN(CC3CCCC3)C2)C1 | 39.5 |
| CCn1cc(CNCc2ccc(C(=O)OC)cc2)c(C)n1 | 39.7 |
| Cc1cccc(C(C)(C)CNc2cn[nH]c(=O)c2Cl)c1 | -5.92 |
| CN1CCN(c2ccc(C(=O)N3CCCC(c4ncc[nH]4)C3)cc2)CC1 (stereo unspecified) | 3.3 |
| OCCN1CCCC(c2nccnc2Oc2ccccc2)C1 (stereo unspecified) | -3.31 |
| CS(=O)(=O)c1cccc(C(N)c2ccc(Cl)cc2)c1 (stereo unspecified) | -53.2 |
| COCCN1CCC2(CC1)CC(NC(=O)C1CC1)c1ccccc1O2 (stereo unspecified) | 16.1 |
| O=c1[nH]c(COc2ccc(Cl)cc2)nc2c1CCNC2 | -9.66 |

From ChEMBL document CHEMBL4513216, “Probing the Open Global Health Chemical Diversity Library for Multistage-Active Starting Points for Next-Generation Antimalarials” (ACS Infect Dis, 2020)
